The results in this text go back to PubChem BioAssay AID425 (Sanford-Burnham Center for Chemical Genomics, 2006).

Usually inhibition stands for the relative decrease from the control value, in per cent.

SMILES strings stand for the structures. “And” between values parts separate entries of the source, which are not always exact repeats. Equal entries are not always repeated. Among all 110,000 compounds or so, about 190 (0.17%) were called active. The sample holds actives, similar compounds and a random draw of the others, so the mix is not that of the screen. Measured potencies and affinities stand elsewhere. Unmarked numbers belong to inactive results. Rule as the data show it: active = inhibition above about 50%; inactive = the rest.

The target in the assay is Dual specificity protein phosphatase 6 (Rattus norvegicus) (UniProt Q64346). Description: inhibition of rat DUSP6 enzyme activity – biochemical, in vitro, primary screen (AID 425).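 Also: plate controls were vehicle for no effect and reference inhibitor for full effect.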 Particulars: recombinant MKP-3 phosphatase activity, fluorescence; at 20 µM; hits give high values.
Chain of Dual specificity protein phosphatase 6 (Rattus norvegicus) (Q64346 whole entry, looked up): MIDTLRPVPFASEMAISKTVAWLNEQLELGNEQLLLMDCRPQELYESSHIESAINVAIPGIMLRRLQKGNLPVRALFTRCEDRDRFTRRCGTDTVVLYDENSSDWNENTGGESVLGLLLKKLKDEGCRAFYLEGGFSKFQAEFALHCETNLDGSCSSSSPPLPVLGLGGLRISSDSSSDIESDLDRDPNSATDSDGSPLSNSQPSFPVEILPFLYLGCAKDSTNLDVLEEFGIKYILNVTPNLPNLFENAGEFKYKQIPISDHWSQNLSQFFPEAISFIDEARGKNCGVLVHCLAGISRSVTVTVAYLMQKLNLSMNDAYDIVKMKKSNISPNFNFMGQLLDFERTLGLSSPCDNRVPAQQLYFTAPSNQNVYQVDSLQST
Take `O=[N+]([O-])c1ccc(C=Nc2ccc(Oc3ccccc3)cc2)s1`: the inhibition was 0.3%. For the compound `O=C(Nc1ccc(-c2nc3ccccc3[nH]2)cc1)c1ccc(Br)o1`, the inhibition was 8.1%. Take `CCC1=NN2C(=N)/C(=C/c3ccc(OCCOc4cccc(OC)c4)cc3)C(=O)N=C2S1`: the inhibition is -1.7%. Regarding `O=C1C(=O)c2ccccc2C(O)=C1[N+](=O)[O-]`, the inhibition was 106% (active). For the compound `O=C(O)/C=C/C(=O)Nc1ccc(NC(=O)c2ccccc2)c(Cl)c1`, the inhibition was 1.5%.

For `COc1ccc(S(=O)(=O)Nc2ccc(C)c(Cl)c2)cc1OC`, the inhibition is 3.1%.

Turning to `Cc1ccc(/C=N/n2cnnc2)cc1[N+](=O)[O-]`, the inhibition is -0.6%.

As for `Cc1cc(C)n(C(=O)Nc2ccccc2)n1`, the inhibition is 4.3%.

With `Cc1cccc(N2CCN(C(=O)c3ccc(Cl)c(Cl)c3)CC2)c1C`, the inhibition was 3.8%. In the case of `CC(=O)Nc1ccc(C(=O)NCc2ccccn2)cc1`, the inhibition is 1.3%.

Regarding `C=CCn1c(NC(=O)c2ccccc2)c(C#N)c2nc3ccccc3nc21`, the inhibition was 23.5%. In the case of `O=C1CC(Nc2ccccc2)C(=O)N1Cc1ccccc1` (centres undefined), the inhibition is 1.4%. Take `Cn1c(/C=C/c2ccc(Br)cc2)nc2ccccc2c1=O`: the inhibition was 0.8%.

For the compound `COc1cc(C(=O)N2CCN(C3C4CC5CC(C4)CC3C5)CC2)cc(OC)c1OC` (centres undefined), the inhibition was 3.7%.

Regarding `Oc1ccccc1/C=N/Nc1cc(N2CCCC2)nc(N2CCCC2)n1`, the inhibition is 119% (active). Turning to `COc1ccc(/C=C(\NC(=O)c2ccccc2)C(=O)NCC(C)C)cc1OC`, the inhibition was 3%.

As for `CC(=O)c1ccc(NC(=O)c2ccc3c(c2)OCCO3)cc1`, the inhibition is -4.6%. Under `CC(=O)N(C1=C(Cl)C(=O)c2ccccc2C1=O)c1ccc(Br)cc1` stands 21.1%. Under `Cc1c(N2C(=O)c3cccc([N+](=O)[O-])c3C2=O)c(=O)n(-c2ccccc2)n1C` stands 1.8%; under `O=C(/C=C/c1ccco1)Nc1ccc(Cl)c(Cl)c1`, 10.7%; under `Cc1ccc(C)n1-c1ccc(O)c(C(=O)O)c1`, 100% (active). Take `O=C1C(N2CCOCC2)=C/C(=N\S(=O)(=O)c2ccc(Cl)cc2)c2ccccc21`: the inhibition is 5.9%. Under `O=P(c1ccccc1)(c1ccccc1)C(O)c1ccco1` (centres undefined) stands 4.6% and -1.6%. As for `Cc1cc([N+](=O)[O-])cc2c1NC(=O)C2=O`, the inhibition is 79.8% (active). As for `O=C(NC(Cc1ccccc1)C(=O)N1CCN(c2ccccn2)CC1)c1ccco1` (centres undefined), the inhibition was -1.1%. Under `COc1cc(/C=C2\SC(NC(C)=O)=NC2=O)cc(Br)c1OC` stands 3.2%; under `CCn1cc(C(=O)NC2CCCCCC2)c(=O)c2cc(S(=O)(=O)N3CCCCC3)ccc21`, 3.2%. As for `O=C(CN1C(=O)/C(=C/c2ccccc2)SC1=S)Nc1cccc(Br)c1`, the inhibition was 2.3%. Under `O=C(CSCc1cnn(-c2ccccc2)c1-n1cccc1)NCc1cccs1` stands -0.1%; under `Cc1ccc(S(=O)(=O)/N=C2\C=C(Sc3ncn[nH]3)C(=O)c3ccccc32)cc1`, 98.1% (active); under `COc1cccc(C2/C(=C(\O)c3c(C)nc4c(C)cccn34)C(=O)C(=O)N2CCCN(C)C)c1` (centres undefined), -2.7%. For the compound `Cc1c(CCC(=O)O)c(=O)oc2cc3occ(-c4ccc(F)cc4)c3cc12`, the inhibition was 8.5%. Under `Cc1ccc(-n2[nH]c(=O)c(/C=c3/c(C)c(C#N)c4nc5ccccc5n4c3=O)c2O)cc1C` stands 66.8% (active); under `COC(=O)c1ccc(Nc2ncnc3c2cnn3-c2cccc(C)c2)cc1`, -5%.

Take `O=C(CCCCC(=O)NCc1cccs1)NCc1cccs1`: the inhibition was -5.6%. `CCOC(=O)Cc1csc(NC(=O)CN(C)S(=O)(=O)c2cccc3cccnc23)n1`: the inhibition is -9.4%. Under `CCOC(=O)C1C(=O)CC(C)(O)C(C(=O)OCC)C1c1ccc(OCC)cc1` (centres undefined) stands 0.2% and -2.5%. Regarding `Cc1nnc(NC(=O)CSc2cn(Cc3ccccc3)c3ccccc23)s1`, the inhibition was -5.8%. For the compound `COC(CNS(=O)(=O)c1ccc(Cl)cc1)c1ccccc1` (centres undefined), the inhibition is -0.6%. Turning to `CN(C)CCCNC(=O)c1ccc2sc3cc(=O)c(N)cc-3nc2c1`, the inhibition is 84.1% (active). As for `Cc1ccc2c(c1)C1C=CCC1C(c1ccccc1[N+](=O)[O-])N2` (centres undefined), the inhibition was 7%. Under `O=C(O)c1ccc(CN2CCOCC2)cc1` stands 1.1%; under `COc1ccc(N(CC(=O)NCC2CCCO2)S(=O)(=O)c2c(C)noc2C)cc1` (centres undefined), -8.1%; under `O=C1/C(=C/c2ccc(O)c(O)c2)SC(=S)N1c1ccc(O)cc1`, 8.5%. For the compound `Cc1ccc(-c2ccc(C=C3C(=O)NC(=O)NC3=O)o2)c(Br)c1`, the inhibition is 26.6%. Consider `O=C1C=C/C(=N\S(=O)(=O)c2ccc(Cl)c([N+](=O)[O-])c2)c2ccccc21`, for which the inhibition was 57.6% (active). In the case of `O=C1C=CC2=C3Oc4c(ccc5cc(O)ccc45)C(c4ccccc4C(=O)O)C3C=CC2=C1` (centres undefined), the inhibition is 82.7% (active).

Regarding `Cc1ccc(-c2nc(CS(=O)CC(=O)NCCC(C)C)c(C)o2)cc1` (centres undefined), the inhibition was -10.1%. Under `Cc1ccnc(NS(=O)(=O)c2ccc(NC(=O)c3cccc(I)c3)cc2)n1` stands 1.1%; under `N#Cc1c(N)sc2c1CCN(Cc1ccccc1)C2`, 14.1%. On to `CN=C(Nc1ccc(F)cc1)SC1CC(=O)N(c2ccccc2F)C1=O` (centres undefined), for which the inhibition is 1.3%. With `O=c1oc2c(O)c(O)ccc2c2c1CCC2`, the inhibition is 7.2%. For the compound `Cc1ccc(S(=O)(=O)Nc2cc(Sc3ncn[nH]3)c(O)c3ccccc23)cc1`, the inhibition is 56% (active).

Consider `O=[N+]([O-])c1cc(N=Cc2ccc(Br)s2)ccc1Cl`, for which the inhibition was 0.8%. For the compound `Cc1ccccc1-n1c(O)c(C=C2C=CC=N2)c(=O)[nH]c1=S`, the inhibition is 45.4%. On to `Cc1cc(C)c2nc3s/c(=C\c4ccc(-c5ccc(Cl)c(C(=O)O)c5)o4)c(=O)n3c2c1`, for which the inhibition is 19.9%. Regarding `CC(=O)N(C1=C(Cl)C(=O)c2ccccc2C1=O)c1ccc(Cl)cc1`, the inhibition was 13.9%.

Take `Oc1[nH]c2ccccc2c1N=Nc1nc(-c2ccccc2)c2cc(Br)ccc2n1`: the inhibition is 12%. For `CCCCSc1nc(C)c(CC(=O)OC)c(=O)[nH]1`, the inhibition was -20.2%. As for `COc1ccc(C(=O)c2no[n+]([O-])c2C(=O)c2ccc(OC)cc2)cc1`, the inhibition was -8.8%.

In the case of `O=C(O)c1ccc(Cl)c(-c2ccc(/C=N\Nc3ccc([N+](=O)[O-])cn3)o2)c1`, the inhibition is 8.7%. Under `COC(=O)c1cc(C(=O)OC)cc(S(=O)(=O)O)c1` stands -0.1%. Regarding `Cc1cc(N2C(=O)NC(=O)/C(=C\c3ccc(N(C)C)o3)C2=O)ccc1Br`, the inhibition is 2.1%. Consider `O=C1NC(=S)S/C1=C/c1ccccc1OS(=O)(=O)c1ccccc1[N+](=O)[O-]`, for which the inhibition was 1.4%.
